Here are results for 13 molecules from PubChem BioAssay (NCI).

Some test systems named below: HCT-15 colon; HT29 colon; SNB-75 CNS; SNB-19 CNS; U251 CNS; PC-3 prostate; SK-MEL-5 melanoma; UACC-62 melanoma; LOX IMVI melanoma; SK-MEL-28 melanoma.
Holding throughout (experiment): NCI-60 one-dose screen, 48 h (100 = growth as untreated, 0 = no growth, -100 = all killed)
Holding throughout (settings): 10 µM unless noted

Compounds without any hit were thinned out: in the full panel of roughly 83,000, 20% have a hit.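 Method: cells in 96-well plates; compound added at one concentration; 48 h incubation; percent growth measured; values under 10 scored active.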 Unmarked numbers belong to inactive results. Activity calls are given as the source filed them.

As for `C[n+]1cc2c3c(ccc2c2ccc4cc5c(cc4c21)OCO5)OCO3`, the growth with HCT-15 colon was -81.2% (active); in the assay with HT29 colon it was -84.9% (active); with SNB-75 CNS it was -78.8% (active); in the assay with SNB-19 CNS, -87.1% (active); in the assay with U251 CNS, -82.2% (active); in the assay with PC-3 prostate, -72.8% (active). The growth with SK-MEL-5 melanoma was -99.4% (active); in the assay on UACC-62 melanoma it was -66.7% (active); with LOX IMVI melanoma it was -73.9% (active); in the assay with SK-MEL-28 melanoma it was -92.1% (active).

In the case of `Cn1c(-c2c(N)n(Cc3ccc(C(F)(F)F)cc3)c3nc(C#N)c(C#N)nc23)nc2ccccc21`, the growth in the assay on HCT-15 colon was 12.5%; in the assay with HT29 colon it was 9.72% (active); with SNB-75 CNS, 15.1%; in the assay with SNB-19 CNS it was 21.3%; in the assay on U251 CNS, 5.09% (active); in the assay on PC-3 prostate, -26.6% (active). In addition, the growth was -10.4% (active) in the assay with SK-MEL-5 melanoma, 18.6% in the assay on UACC-62 melanoma, 2.4% (active) with LOX IMVI melanoma and 28.8% with SK-MEL-28 melanoma.

`Cc1c(O)cc(-c2cnc(N/N=C\c3ccc(Cl)cc3)s2)c(O)c1C`: the growth with HCT-15 colon was 85%; with HT29 colon, 101%; with SNB-75 CNS, 94.2%; in the assay with SNB-19 CNS, 97%; in the assay on U251 CNS it was 89.9%; in the assay on PC-3 prostate, 66.4%. In addition, the growth is 79.8% in the assay with SK-MEL-5 melanoma, 81.6% in the assay with UACC-62 melanoma, 62.2% in the assay on LOX IMVI melanoma and 94.4% in the assay with SK-MEL-28 melanoma.

With `CCCCCCCCCCCC(c1ccccc1)[N+](C)(C)C` (stereo not given), the growth in the assay on HCT-15 colon was 93.4%; in the assay with HT29 colon it was 3.96% (active); with SNB-75 CNS it was -15.3% (active); in the assay on SNB-19 CNS it was 25.2%; in the assay with U251 CNS it was 18.3%; with PC-3 prostate, -18.8% (active). In addition, the growth is -80.1% (active) in the assay on SK-MEL-5 melanoma, 6.22% (active) in the assay on UACC-62 melanoma, -36.8% (active) with LOX IMVI melanoma and 31.6% with SK-MEL-28 melanoma.

As to `CC1=C([Se]CC(OC(=O)[C@@H](CO)NC(=O)OC(C)(C)C)C(=O)NC(C)(C)C)C(=O)c2ccccc2C1=O` (stereo not given in full), the growth in the assay on HCT-15 colon is -74.1% (active); in the assay with HT29 colon, -8.15% (active); with SNB-75 CNS, -100% (active); in the assay with SNB-19 CNS, -100% (active); in the assay with U251 CNS, -95.2% (active); with PC-3 prostate it was -71.8% (active). For the same molecule, the growth in the assay on SK-MEL-5 melanoma is -98.2% (active); in the assay on UACC-62 melanoma, -100% (active); with LOX IMVI melanoma it was -96.4% (active); with SK-MEL-28 melanoma, -100% (active).

For the molecule `COc1ccc(C(=NN=C(N)N)c2ccc(OC)cc2)cc1`, the growth is 69.1% with HCT-15 colon; 15.4% in the assay with HT29 colon; -5.63% (active) in the assay with SNB-75 CNS; 43.6% in the assay on SNB-19 CNS; 39.4% with U251 CNS; 30.6% in the assay with PC-3 prostate. The growth in the assay on SK-MEL-5 melanoma was 13.9%; in the assay on UACC-62 melanoma, 52.6%; in the assay with LOX IMVI melanoma, 15.8%; in the assay with SK-MEL-28 melanoma, 59%.

Consider `CCOC(=O)c1c(-c2ccc(Cl)cc2)c(C#N)c(=O)n(-c2ccccc2CC)c1N`, for which the growth in the assay on HCT-15 colon is 89.7%; in the assay on HT29 colon it was 110%; in the assay with SNB-75 CNS it was 89.8%; with SNB-19 CNS, 120%; with U251 CNS, 90%; in the assay on PC-3 prostate, 77.5%. Besides, the growth with SK-MEL-5 melanoma is 85.1%; in the assay on UACC-62 melanoma, 68.8%; with LOX IMVI melanoma, 95%; with SK-MEL-28 melanoma, 99.3%.

Regarding `COc1cc(N2C(=O)c3nccnc3C2=O)cc(OC)c1OC`, the growth with HCT-15 colon is 104%; in the assay on HT29 colon it was 99.8%; in the assay on SNB-75 CNS, 103%; in the assay with SNB-19 CNS, 106%; in the assay with U251 CNS, 97.5%; in the assay with PC-3 prostate, 98.7%. The growth in the assay with SK-MEL-5 melanoma is 111%; with UACC-62 melanoma, 114%; with LOX IMVI melanoma it was 106%; with SK-MEL-28 melanoma, 108%.

For `N=c1sc(Cc2ccc(Cl)cc2)cn1CC(=O)c1ccc(F)cc1`, the growth is 50.4% in the assay with HCT-15 colon; 70.6% in the assay with HT29 colon; 90.3% in the assay with SNB-75 CNS; 88% in the assay with SNB-19 CNS; 79.4% in the assay with U251 CNS; 75.5% in the assay with PC-3 prostate. Besides, the growth in the assay with SK-MEL-5 melanoma was 62.7%; in the assay with UACC-62 melanoma, 9.38% (active); in the assay with LOX IMVI melanoma, 33.2%; in the assay with SK-MEL-28 melanoma it was 87.6%.

`C[C@H](NC(=O)[C@@H]1CSSC[C@@H](NC(=O)c2nc3ccccc3cc2O)C(=O)NCC(=O)N1C)c1ccccc1`: the growth in the assay on HCT-15 colon was 42.1%; in the assay on HT29 colon, -28.2% (active); in the assay with SNB-75 CNS it was 80.3%; in the assay on SNB-19 CNS, 35.4%; with U251 CNS it was -7.49% (active); with PC-3 prostate, 54.7%. For the same molecule, the growth was 0.825% (active) in the assay with SK-MEL-5 melanoma, 16.7% in the assay on UACC-62 melanoma, -74.5% (active) with LOX IMVI melanoma and 33.9% in the assay on SK-MEL-28 melanoma.

For `O=C(CSc1nnc(-c2ccc(NC(=O)c3cccnc3)cc2)o1)N[C@@H](Cc1ccc(O)cc1)C(=O)O`, the growth with HCT-15 colon is 113%; in the assay on HT29 colon, 106%; in the assay with SNB-75 CNS, 98.9%; with SNB-19 CNS it was 96.7%; in the assay with U251 CNS it was 103%; in the assay on PC-3 prostate, 101%. Moreover, the growth in the assay with SK-MEL-5 melanoma is 100%; in the assay on UACC-62 melanoma, 92.8%; in the assay on LOX IMVI melanoma it was 104%; with SK-MEL-28 melanoma it was 108%.

With `Cn1c2c(c3ccc(Cl)c(Cl)c31)C(C#N)C1(CCNCC1)NC2=O` (stereo not given), the growth in the assay with HCT-15 colon is 47.2%; in the assay on HT29 colon, 9.42% (active); in the assay on SNB-75 CNS it was 22.2%; with SNB-19 CNS it was 57.2%; in the assay on U251 CNS, 47.7%; in the assay on PC-3 prostate, 20.5%. Also, the growth is 59.6% in the assay with SK-MEL-5 melanoma, -46.5% (active) in the assay with UACC-62 melanoma, 14.2% with LOX IMVI melanoma and -81.4% (active) with SK-MEL-28 melanoma.

Take `C[C@H]1[C@H]2[C@H]3CC[C@@H]4[C@@]5(C)C/C(=C/c6ccco6)C(=O)C(C)(C)[C@@H]5CC[C@@]4(C)[C@]3(C)CC[C@]23CO[C@]1(C)[C@@H](C(=O)/C=C\c1ccco1)C3`: the growth in the assay on HCT-15 colon was 112%; in the assay on HT29 colon, 105%; in the assay with SNB-75 CNS, 88.2%; with SNB-19 CNS, 91.8%; with U251 CNS, 83.4%; with PC-3 prostate, 79.7%. Also, the growth in the assay on SK-MEL-5 melanoma was 55.7%; in the assay with UACC-62 melanoma, 26%; in the assay with LOX IMVI melanoma it was 93.6%; in the assay with SK-MEL-28 melanoma, 43.9%.
